Results as given in PubChem BioAssay (NCATS).
Inconclusive results are not listed. Activity calls are given as the source filed them. Calls come from the whole dose curve; as a rule, active = well fitted inhibition curve with a large enough effect; inconclusive = small, poorly fitted or top-dose-only effect; inactive = flat fitted curve, though single readings scatter.

biological target: Ubiquitin carboxyl-terminal hydrolase 1 (Homo sapiens) (UniProt O94782); assay: Inhibitors of USP1/UAF1: Pilot qHTS (AID 504865); conditions: purified USP1/UAF1, Ub-rhodamine cleavage fluorescence; series mostly up to 114 µM; activity change, negative = inhibition: at the top concentration;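 note: rhodamine fluorescence freed from ubiquitin-rhodamine substrate followed over time; top concentration of the series differs between compounds; nearly all actives have a fitted effect of over 35% in size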
Outline: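 Deubiquitinase activity followed as kinetic rhodamine fluorescence release from 150 nM Ub-Rho. 1 nM USP1/UAF1 with compound, after 15 min room-temperature preincubation, in HEPES pH 7.8 buffer containing TCEP, EDTA, BSA and Tween-20.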
% is set by controls: 0 for no effect and ±100 for the full control effect.

Chain of Ubiquitin carboxyl-terminal hydrolase 1 (Homo sapiens) (O94782 whole entry, looked up): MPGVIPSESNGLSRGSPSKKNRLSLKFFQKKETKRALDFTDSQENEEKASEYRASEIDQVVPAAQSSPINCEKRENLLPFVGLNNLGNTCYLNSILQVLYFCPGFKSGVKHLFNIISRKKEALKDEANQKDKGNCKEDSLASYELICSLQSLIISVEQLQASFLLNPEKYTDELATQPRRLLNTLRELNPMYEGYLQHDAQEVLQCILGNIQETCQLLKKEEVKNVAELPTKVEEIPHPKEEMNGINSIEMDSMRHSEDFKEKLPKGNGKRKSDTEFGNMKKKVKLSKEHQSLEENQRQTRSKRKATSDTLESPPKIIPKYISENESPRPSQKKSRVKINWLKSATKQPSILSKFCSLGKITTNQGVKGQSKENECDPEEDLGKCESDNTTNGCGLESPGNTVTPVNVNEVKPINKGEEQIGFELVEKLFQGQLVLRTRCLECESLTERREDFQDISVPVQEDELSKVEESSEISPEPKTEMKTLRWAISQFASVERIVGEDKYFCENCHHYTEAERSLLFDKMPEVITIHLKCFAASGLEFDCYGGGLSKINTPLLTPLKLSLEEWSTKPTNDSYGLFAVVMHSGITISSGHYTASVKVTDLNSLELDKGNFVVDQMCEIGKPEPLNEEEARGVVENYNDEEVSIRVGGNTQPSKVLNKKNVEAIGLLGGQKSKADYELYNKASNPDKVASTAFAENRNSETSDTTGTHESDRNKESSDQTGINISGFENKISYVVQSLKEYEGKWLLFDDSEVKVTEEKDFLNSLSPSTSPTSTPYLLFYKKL

Compound	activity change, negative = inhibition
C[C@H](O)CN(C)C	-7.43% (inactive)
CC(C)(Oc1ccc(C2CCCc3ccccc32)cc1)C(=O)O (stereo not drawn)	-3.14% (inactive)
C/C(=C\C(=O)OCCCCCCCCC(=O)O)C[C@@H]1OC[C@H](C[C@@H]2O[C@H]2[C@@H](C)[C@H](C)O)[C@@H](O)[C@H]1O	-6.99% (inactive)
